For orientation: viability means a read-out of living cells in per cent, often relative to untreated cells. In general, inhibition refers to the drop in the measured response relative to a control, in per cent.

Data on 9 compounds can be found in PubChem BioAssay.

A short description of assay [1]: liver-stage malaria parasite growth inhibition, primary screen, cell-based, HepG2, luciferase luminescence, HepG2 viability (AID 624349; in the data active = parasite load remaining mostly below about 12%, no sharp cut-off; inactive = mostly above about 10%;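 also: 100% = mean of DMSO negative control wells on the same plate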). Particulars: P. berghei liver stage in HepG2, luciferase luminescence, concentration not given here; parasite load remaining: stronger effect = lower value; viability: measured here: HepG2 viability without parasites.
Assay [2] is described as follows: Cy5 fluorescence interference with SSB-bound oligo, artefact control for HCV NS3 helicase inhibitor project, biochemical, NIH Clinical Collection, E. coli SSB (AID 743268; call rule not given here).
Assay [3] deals with Hepatitis C virus NS3 helicase. Briefly: HCV NS3 helicase inhibitors, primary screen, biochemical, fluorescence polarization, NIH Clinical Collection (AID 743270; call rule not given here). Particulars: NS3 helicase binding to Cy5-dT15 DNA, stronger effect = higher value, concentration not given here.
For assay [4], the target named is Single-stranded DNA-binding protein (Escherichia coli (strain K12)) (UniProt P0AGE0). The assay can be described thus: E. coli SSB displacement from DNA, counter-screen for HCV NS3 helicase inhibitor project, biochemical, fluorescence polarization, NIH Clinical Collection (AID 743271; in the data active = inhibition above about 28%). Particulars: stronger effect = higher value, concentration not given here. On the technique in general: A counterscreen serves to expose hits that act by an unwanted route or on another target.

Assay [5] in a line: fluorescence interference in NS3h assay format, artefact control for HCV NS3 helicase inhibitor project, biochemical, NIH Clinical Collection (AID 743272; call rule not given here;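 also: HCV NS3 helicase with a Cy5 labelled single stranded DNA probe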). Particulars: fluorescence interference counterscreen, stronger effect = lower value.
In assay [6] the test system is Neuropilin-2 / VEGF-C interaction (human). The assay can be described thus: inhibitors of NRP2–VEGF-C binding, biochemical, microplate binding format, z-score (AID 743281; call rule not given here). Particulars: microplate NRP2/VEGF-C binding assay; stronger effect = lower value.
Assay [7] in a line: modulation of C. elegans fzo-1 (AID 1259413; call rule not given here;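 also: fzo-1 mutant C. elegans worms in liquid wells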). Particulars: C. elegans fzo-1 modulator screen, mean read-out; stronger effect = higher value.
A short description of assay [8]: sensitizers of A549 cells to miR-34 induction, primary screen, imaging, A549 dox-inducible miR-34, nuclei and caspase counts (AID 1347080;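 active = compounds whose cell count with miR-34 switched on is under 0.7 times the count with it off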). Particulars: A549 miR-34 inducible, Hoechst nuclei count, 48 h.
Assay [9] is described as follows: viability rescue of complex I mutant cybrids, primary screen, cell-based, galactose medium, ATP luminescence (AID 1645843;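 active = z-score of at least 1.8 in each of two replicates, scored against plate mean and spread of sample wells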;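 also: positive z means more ATP and so rescue of galactose-driven cybrid death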). Particulars: complex I mutant cybrid cells, 72 h, stronger effect = higher value.
Assay [10] relates to F380Y. Briefly: modulators of BK channel variants, profiling panel, selectivity assay, cell-based, U2OS BacMam, thallium flux, beta subunits (AID 1259406).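 Also: initial slope of Thallos dye fluorescence rise after thallium is added; log ratio against the mean of 0.3% DMSO vehicle wells on the same plate.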 Particulars: at 30 µM.
The test system of assay [11] is F380Y/beta2Delta. Described as above. Particulars: at 30 µM.
Assay [12] concerns the target Calcium-activated potassium channel subunit alpha-1 (Homo sapiens) + Leucine-rich repeat-containing protein 26 (Homo sapiens) (UniProt Q12791+Q2I0M4). Described as above. Particulars: F380Y/Slo1WT/gamma1, at 30 µM.
In assay [13] the test system is R275C. The assay is described as above. Particulars: at 30 µM.
Assay [14] relates to R275C/beta1. Described as above. Particulars: at 30 µM.
In assay [15] the test system is R275C/beta2Delta. The description is as above. Particulars: at 30 µM.
Assay [16] relates to F380Y/beta1. The assay is described as above. Particulars: at 30 µM.
Assay [17] deals with F380Y/beta4. The assay is described as above. Particulars: at 30 µM.
For assay [18], the system named is R275C/beta4. The description is as above. Particulars: at 30 µM.
Assay [19] deals with R275C/Slo1WT/beta2. Described as above. Particulars: at 30 µM.
[20] abbreviates: stronger effect = lower value, cell number ratio, induced over uninduced.
The mark [21] stands for this setting: measured here: relative caspase fold change +Dox/-Dox.
[22] abbreviates: measured here: total cells with miR-34 induction, stronger effect = lower value.
The mark [23] stands for this setting: measured here: total cells without miR-34 induction.

Where “and” joins values, the source holds several entries; their conditions need not be identical. Identical values can stand only once. Calls of active or inactive are those of the source.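 The calls were made as follows, unless noted: active = thallium flux through the channel raised or lowered by more than 3 SD from vehicle-only wells, actives on both sides; inactive = the rest.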

Sequence of Calcium-activated potassium channel subunit alpha-1 (Homo sapiens) + Leucine-rich repeat-containing protein 26 (Homo sapiens) (Q2I0M4 whole entry, looked up, one chain of several): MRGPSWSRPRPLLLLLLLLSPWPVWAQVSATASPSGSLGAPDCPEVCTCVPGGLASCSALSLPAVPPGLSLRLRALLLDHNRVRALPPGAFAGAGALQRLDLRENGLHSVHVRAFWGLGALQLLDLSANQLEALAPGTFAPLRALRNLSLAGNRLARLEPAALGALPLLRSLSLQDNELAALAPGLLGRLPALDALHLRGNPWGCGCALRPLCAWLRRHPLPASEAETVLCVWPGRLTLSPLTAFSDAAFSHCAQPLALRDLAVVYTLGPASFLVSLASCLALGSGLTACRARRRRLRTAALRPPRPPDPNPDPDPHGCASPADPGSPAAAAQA

In the case of `COc1cc(N)c(Cl)cc1C(=O)N[C@@H]1CCN(CCCOc2ccc(F)cc2)C[C@@H]1OC`, in [1], the parasite load remaining is 13.5% (inactive). The compound also had a viability in assay [1] of 57.3%. For the same compound, the fluorescence ratio was 1 (inactive) in assay [2] and 0.96 (inactive) in assay [5]. For the same compound, the inhibition in assay [3] is -2.77% (inactive); in assay [4], -0.1% (inactive). In addition, the z-score is -0.527 (inactive) in assay [6] and -0.47 (inactive) in assay [9]. The mean signal in assay [7] is 277 (inactive). The results for the fold change in [8] (setting [20]) and in assay [8] (setting [21]) were 0.991 (inactive) and 0.684, respectively. In addition, the cell count in [8] (setting [22]) turned out to be 6800; in assay [8] (setting [23]), 6860. Besides, the log fold change Tl+ flux in assay [10] is 0.00662 (inactive); in assay [11], 0.0148 (inactive); in assay [12], -0.0526 (inactive); in [13], 0.0357 (inactive); in assay [14], -0.0487 (inactive); in [15], 0.039 (inactive).
For `CCC(=O)OCC(=O)[C@@]1(OC(=O)CC)[C@@H](C)C[C@H]2[C@@H]3CCC4=CC(=O)C=CC4(C)[C@@]3(Cl)[C@@H](O)CC21C` (some centres not stated), in assay [7], the mean signal is 228 (inactive).
As for `COCCCCC(=NOCCN)c1ccc(C(F)(F)F)cc1`, the parasite load remaining in assay [1] is 46.6% (inactive). Moreover, in assay [1], the viability is 56.9%. Besides, the fluorescence ratio in assay [2] was 0.97 (inactive); in assay [5] it was 0.89 (inactive). Moreover, the inhibition in assay [3] was -1.98% (inactive); in assay [4], -0.1% (inactive). Moreover, the fold change in assay [8] (setting [20]) is 0.929 (inactive) and 0.879 (inactive) and 0.949 (inactive); in [8] (setting [21]) it was 2.57 and 0.586 and 0.773. In addition, the cell count in [8] (setting [22]) is 7760 and 8160 and 6370; in [8] (setting [23]) it was 8360 and 9280 and 6710. The z-score in assay [9] is -0.79 (inactive) and -1.17 (inactive). Further, the log fold change Tl+ flux in assay [10] is -0.0607 (inactive); in [11] it was -0.0598 (inactive); in [12], -0.0791 (inactive); in [13] it was -0.0449 (inactive); in assay [14], 0.0249 (inactive); in assay [15], 0.0321 (inactive).
In the case of `CC(=O)OCC(=O)C12OC(C)(C)O[C@@H]1C[C@H]1[C@@H]3C[C@H](F)C4=CC(=O)C=CC4(C)[C@@]3(F)[C@@H](O)CC12C` (some centres not stated), the mean signal in [7] is 228 (inactive).
As for `CC(=CCC1=C(C)C(=O)c2ccccc2C1=O)CCCC(C)CCCC(C)CCCC(C)C` (configuration not stated), the parasite load remaining in assay [1] is 49.5% (inactive). Besides, the viability in assay [1] came to 97.8%. For the same compound, the figures for the fluorescence ratio in assay [2] and in assay [5] were 1.04 (inactive) and 0.97 (inactive), respectively. Besides, the figures for the inhibition in [3] and in assay [4] were -1.36% (inactive) and 3.34% (inactive), respectively. In addition, the fold change in assay [8] (setting [20]) was 1.25 (inactive); in [8] (setting [21]), 2.78. For the same compound, the cell count is 7560 in assay [8] (setting [22]) and 6060 in assay [8] (setting [23]). For the same compound, the z-score in assay [9] is -1.38 (inactive). In addition, the log fold change Tl+ flux in assay [10] is -0.0115 (inactive); in assay [16] it was 0.045 (inactive); in [11], 0.0296 (inactive); in [17], 0.0448 (inactive); in [12] it was 0.0507 (inactive); in assay [13] it was 0.0242 (inactive). Besides, the log fold change Tl+ flux in assay [14] was 0.0513 (inactive); in assay [15], 0.0188 (inactive); in assay [18], 0.0575 (inactive); in assay [19], -0.0288 (inactive).
Consider `CC1c2cccc(O)c2C(O)=C2C(=O)[C@]3(O)C(O)=C(C(N)=O)C(=O)[C@@H](N(C)C)[C@@H]3C[C@@H]21` (some centres not stated), for which the parasite load remaining in assay [1] was 60.3% (inactive). In assay [1], the viability was 97.3%. In addition, the values for the fluorescence ratio in assay [2] and in assay [5] were 1.04 (inactive) and 0.95 (inactive), respectively. The inhibition in assay [3] was -1.36% (inactive); in [4], 28.5% (active). The fold change is 1 (inactive) in assay [8] (setting [20]) and 1.44 in [8] (setting [21]). Also, the cell count in [8] (setting [22]) and in [8] (setting [23]) was 11000 each time. For the same compound, in [9], the z-score was -0.345 (inactive). Moreover, the log fold change Tl+ flux in assay [10] is -0.00643 (inactive); in assay [16], -0.038 (inactive); in [11] it was 0.00306 (inactive); in [17] it was -0.0368 (inactive); in [12], 0.011 (inactive); in assay [13], -0.004 (inactive). Also, the log fold change Tl+ flux is -0.0442 (inactive) in assay [14], -0.00508 (inactive) in assay [15], 0.0272 (inactive) in [18] and 0.0157 (inactive) in assay [19].
For `C[C@]12C=CC(=O)C=C1CC[C@@H]1[C@@H]2[C@@H](O)C[C@@]2(C)[C@H]1CC[C@]2(O)C(=O)COC(=O)CCC(=O)O`, in assay [1], the parasite load remaining was 128% (inactive). In addition, the viability in [1] was 72.6%. Also, the fluorescence ratio in [2] was 1 (inactive); in [5] it was 0.99 (inactive). For the same compound, the inhibition in assay [3] is 7.52% (inactive); in [4] it was 4.52% (inactive). The log fold change Tl+ flux in [10] was -0.0223 (inactive); in [16], 0.0033 (inactive); in assay [11], 0.00204 (inactive); in [17], -0.00342 (inactive); in assay [12], -0.00445 (inactive); in [13] it was -0.00218 (inactive). Moreover, the log fold change Tl+ flux is -0.0173 (inactive) in assay [14], -0.00108 (inactive) in assay [15], -0.0167 (inactive) in assay [18] and -0.0235 (inactive) in assay [19].
Consider `CCN(CC)CCOc1ccc(C(=C(Cl)c2ccccc2)c2ccccc2)cc1`, for which the parasite load remaining in [1] is -4.11% (inactive). The compound further had a viability in assay [1] of 3.72%. In addition, the fluorescence ratio was 0.76 (active) in assay [2] and 0.97 (inactive) in [5]. Also, the inhibition is -10.4% (inactive) in [3] and 0.29% (inactive) in assay [4]. Besides, the fold change is 1.09 (inactive) and 0.932 (inactive) in assay [8] (setting [20]); 2.63 and 0.76 in assay [8] (setting [21]). The cell count in [8] (setting [22]) is 5020 and 7560; in assay [8] (setting [23]), 4620 and 8110. In assay [9], the z-score is -1.52 (inactive). In addition, the log fold change Tl+ flux in [10] is 0.00267 (inactive); in [16], -0.533 (active); in assay [11], 0.0152 (inactive); in [17], -0.059 (inactive); in [13], 0.0156 (inactive); in [14], 0.0697 (inactive). Besides, the log fold change Tl+ flux is -0.00533 (inactive) in assay [15], 0.493 (active) in assay [18] and -0.157 (active) in [19].
Regarding `COCC1=C(C(=O)OC(C)OC(=O)OC(C)C)N2C(=O)[C@@H](NC(=O)C(=NOC)c3csc(N)n3)[C@H]2SC1` (some centres not stated), the parasite load remaining in assay [1] was 83.9% (inactive). The viability in assay [1] was 70.5%. Moreover, the fluorescence ratio in assay [2] is 0.97 (inactive); in assay [5], 1 (inactive). In addition, the inhibition is 1.98% (inactive) in [3] and -0.1% (inactive) in [4]. Also, the log fold change Tl+ flux in assay [10] is 0.0206 (inactive); in [16] it was 0.0461 (inactive); in [11], 0.0192 (inactive); in [17], 0.0327 (inactive); in assay [12], 0.0109 (inactive); in [13] it was 0.00217 (inactive). Besides, the log fold change Tl+ flux in assay [14] was -0.0216 (inactive); in [15], 0.0293 (inactive); in assay [18], 0.0115 (inactive); in [19] it was 0.0178 (inactive).
